This note sets out measurements from PubChem BioAssay AID431 (Sanford-Burnham Center for Chemical Genomics, 2006).

Hit rate of the full screen: of about 63,000 compounds, about 1,100 (1.7%) were called active. The sample holds actives, similar compounds and a random draw of the others, so the mix is not that of the screen. Entries with a potency or affinity are not part of this list. Unmarked numbers belong to inactive results.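 The calls were made as follows: active = compounds whose percent cytotoxicity in the single-dose primary screen, scaled between solvent and toxic-drug controls, exceeds 50; inactive = the rest.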

The test in a line: cytotoxicity in KRAS-transformed pancreatic duct cells, primary screen, cell-based, fluorescence, HTS (AID 431).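 Also: 0% = DMSO solvent wells and 100% = doxorubicin-treated wells.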 To be noted: HPDE-C7K KRASV12 cells, Alamar Blue viability, 48 h; at 10 µM; hits give high values.
`c1ccc(CNc2c3c(nc4ncnn24)CCCC3)nc1`: the cytotoxicity was -2.6%.

Regarding `CC(=O)Oc1ccc2cc(-c3nc4ccccc4n3C)c(=O)oc2c1`, the cytotoxicity is -1.4%.

Turning to `Cc1cc2cc(CN(Cc3ccc4c(c3)OCO4)Cc3nnnn3C3CCCC3)c(=O)[nH]c2cc1C`, the cytotoxicity was 2.4%.

With `CN(C)/C=C1\C(=O)c2ccc(N(C)C)nc2CC1c1ccccc1` (stereo not drawn), the cytotoxicity was 59.9% (active).

As to `C=CCn1c(=O)c(C(=O)Nc2ccccc2C(=O)OCC)c(O)c2ccccc21`, the cytotoxicity is -8.6%.

Regarding `CCn1c(=O)cc(OCC(=O)NC2CCCCC2)c2ccccc21`, the cytotoxicity was -1.2%.

With `COc1ccc(OCc2nn3c(-c4ccccn4)nnc3s2)cc1`, the cytotoxicity is 4%.

Regarding `CCOCCN1CCN(c2c(C)c(C)nc3cc(-c4cc(OC)cc(OC)c4)nn23)CC1`, the cytotoxicity is 9.5%.

As to `O=C(CN1C(=O)NC2(CCCCCCC2)C1=O)N1CCOCC1`, the cytotoxicity is -1.1%.

In the case of `Cc1ccc(C)c(S(=O)(=O)C(C#N)c2nc3ccccc3nc2N2CCOCC2)c1` (stereo not drawn), the cytotoxicity is -1.1%.

For the molecule `COc1cccc(NC(=O)COC(=O)c2cccnc2)c1`, the cytotoxicity is -8.8%.

With `COc1ccc(OC)c(NC(=O)CN2CCC(C(=O)c3ccc(C)cc3)CC2)c1`, the cytotoxicity is 4.8%.

Turning to `CCOC(=O)c1[nH]c(C)c(C(=O)Nc2cc(Cl)ccc2C)c1C`, the cytotoxicity is 55% (active).

Take `Cc1cc(C(=O)Oc2ccccc2C(=O)O)c(C)o1`: the cytotoxicity was -8%.

As to `c1cncc(-c2nc(NCc3ccco3)c3ccccc3n2)c1`, the cytotoxicity was 10.1%.

As to `COC(=O)C(NC(C)=O)(Nc1ccc(Br)cn1)C(F)(F)F` (stereo not drawn), the cytotoxicity was 2.3%.

For `Cc1cc(C)c(S(=O)(=O)N2CCN(CCO)CC2)c(C)c1`, the cytotoxicity was -4.9%.

Consider `COc1ccccc1OCc1nc2c3c(-c4ccccc4)c(-c4ccccc4)oc3ncn2n1`, for which the cytotoxicity is 9.1%.

`CSC1=C(C#N)C(c2ccc(Cl)cc2)C2=C(CC(C)(C)CC2=O)N1` (stereo not drawn): the cytotoxicity was 2.7%.

On to `CCc1nnc(NC(=O)CSc2nc3c(cc2C#N)CCC3)s1`, for which the cytotoxicity is 33.4%.

As to `FC(F)(F)c1ccc(N2CCN(c3ncnc4c3nnn4Cc3ccccc3)CC2)nc1`, the cytotoxicity is 55.5% (active).

Take `CCS(=O)(=O)N1CCCC(C(=O)NCc2ccccc2Cl)C1` (stereo not drawn): the cytotoxicity was 14.1%.

For the molecule `FC(F)(F)c1cc(-c2ccccc2)nc(N2CCCCC2)n1`, the cytotoxicity was -12.8%.

In the case of `Cc1cccc(C)c1-n1nnnc1S(=O)(=O)Cc1ccccc1Cl`, the cytotoxicity was -1.5%.

As to `CCOC(=O)Cn1c(=O)n(C2CCCC2)c(=O)c2ccccc21`, the cytotoxicity is -5.4%.

Take `c1cncc(C(c2nnnn2C2CCCC2)N2CCCC2)c1` (stereo not drawn): the cytotoxicity was 6%.

For the molecule `CC1=C(C(=O)OCc2ccccc2)C(c2ccco2)C2=C(CC(C)(C)CC2=O)N1` (stereo not drawn), the cytotoxicity is 7.4%.

Take `Cc1cc(N2C(=O)C(=O)/C(=C(/O)c3ccc(F)cc3)C2c2ccc(F)cc2)no1` (stereo not drawn): the cytotoxicity is 16.6%.
